ChEMBL document CHEMBL3988442, “University of Dundee, Small-Polar-MMV Screening Library” (2021)
The whole screen tested about 66,000 compounds, of which about 960 (1.5%) showed an effect of 50% or more. The entries come from a sample that favours strong results as a whole.

Test system: Trypanosoma brucei
Assay: Trypanosoma brucei 72 hour study
Type: functional, organism-based
Design: scale not given: in the data most compounds retested in dose-response had high values

Cc1cc(N2CCN(C(=O)c3cc(Cl)c[nH]3)CC2)nc(C)n1
Percent Effect (30 µM, 30.03 µM): -21.87%

Cc1cc(N2CCN(C(=O)c3cc(Cl)c[nH]3)CC2)nc(N)n1
Percent Effect (30 µM, 30.03 µM): 109.2%

Cc1cc(N2CCN(C(=O)c3cc(Cl)c[nH]3)CC2)nc(C(C)C)n1
Percent Effect (30 µM, 30.03 µM): -55.97%

Cc1ccc(CN(CCCN(C)C)Cc2cnc(C)n2C)o1.O=C(O)CC(O)(CC(=O)O)C(=O)O
Percent Effect (30.3 µM, […]): -2.378%

CCn1c(C(=O)N2CCN(CC[S+](C)[O-])CC2)cc2ccccc21 (stereo unspecified)
Percent Effect (10 µM): -31.07%

CC(=O)c1ccc(NC(=O)NCc2cccc(N(C)C)n2)cc1C
Percent Effect (30 µM, 30.03 µM): -17.1%

COc1ccc(NC(=O)NCc2cccc(N(C)C)n2)c(Cl)c1
Percent Effect (30.3 µM, […]): 103.9%

CN(C)c1cccc(CNC(=O)Nc2cc(C#N)ccc2Cl)n1
Percent Effect (30.3 µM, […]): -223.5%

COc1cc(F)cc(NC(=O)NCc2cccc(N(C)C)n2)c1
Percent Effect (30.3 µM, […]): -613%

COc1ccc(C)c(NC(=O)NCc2cccc(N(C)C)n2)c1
Percent Effect (30.3 µM, […]): -277.4%

COCc1c(Cl)cccc1NC(=O)NCc1cccc(N(C)C)n1
Percent Effect (30.3 µM, […]): 55.78%

N#Cc1cccc(C(=O)N2CCC3(CCC(=O)N(C4CC4)C3)CC2)c1
Percent Effect (30 µM, 30.03 µM): -3.327%

O=C(O)C(F)(F)F.c1ccc(CN2CCc3c(CNc4nccs4)n[nH]c3C2)nc1
Percent Effect (30 µM, 30.03 µM): -34.93%

Cc1ccn(CCC(=O)N2CCCC2c2nnc(-c3scnc3C)o2)n1 (stereo unspecified)
Percent Effect (30.3 µM, […]): -1.608%

Cc1cnc(-c2nc(C3CCCN(Cc4ccccc4C)C3)no2)cn1.Cl (stereo unspecified)
Percent Effect (30.3 µM, […]): -19.46%

CCc1cc(-c2ccnc3c2ccn3C)nc(N2CCOCC2)n1
Percent Effect (30 µM, 30.03 µM): -28.1%

Cn1ccc2c(-c3cc(N4CCOCC4)ncn3)ccnc21
Percent Effect (30 µM, 30.03 µM): -20.01%

Cn1ccc2c(-c3cc(N)nc(N4CCOCC4)n3)ccnc21
Percent Effect (30 µM, 30.03 µM): 69.92%

CCNc1nc(C(=O)N(C)Cc2nc(CC)no2)cs1
Percent Effect (30 µM, 30.03 µM): -27.33%

CC(C)c1nc(C2CCCN2c2cnc3cc(F)c(F)cc3n2)no1 (stereo unspecified)
Percent Effect (30.3 µM, […]): 85.34%

CC(C)c1nc(C2CCCN2c2ccnc(C3CCCC3)n2)no1 (stereo unspecified)
Percent Effect (30.3 µM, […]): -51.91%

CC(C)c1nc(C2CCCN2c2cnc3ccccc3n2)no1 (stereo unspecified)
Percent Effect (30.3 µM, […]): -0.9034%

Cc1noc(C)c1CN1CCc2ncnc(-c3ccoc3)c2CC1.O=C(O)C(F)(F)F
Percent Effect (30.3 µM, […]): -51.79%

Cc1cnccc1CNCc1ccc(OC23CCCN(CC2)C3)cc1 (stereo unspecified)
Percent Effect (30 µM, 30.03 µM): 6.423%

O=c1[nH]nc(CNCc2ccc(OC34CCCN(CC3)C4)cc2)[nH]1 (stereo unspecified)
Percent Effect (30 µM, 30.03 µM): -0.5692%

Cc1nc(CNCc2cccc(OC34CCCN(CC3)C4)c2)n[nH]1 (stereo unspecified)
Percent Effect (30 µM, 30.03 µM): 3.883%

c1ccc(Oc2cccc(OC34CCCN(CC3)C4)c2)cc1 (stereo unspecified)
Percent Effect (30.3 µM, […]): 99.26%

COc1cc(C#N)ccc1OC12CCCN(CC1)C2 (stereo unspecified)
Percent Effect (30 µM, 30.03 µM): -13.64%

c1ccc(Oc2ccc(OC34CCCN(CC3)C4)cc2)cc1 (stereo unspecified)
Percent Effect (30.3 µM, […]): 99.82%

Cl.O=C(Nc1cccc(CNCc2cccs2)c1)C1CC1
Percent Effect (10 µM): -25.65%

O=C(CC1CCC2(CC1)CCN(Cc1ccncc1)CC2)N1CCCC1.O=C(O)C(F)(F)F
Percent Effect (30.3 µM, […]): -30.07%

CCCn1c(N2CCCCC2)nc2c(C)nn(C)c2c1=O
Percent Effect (30.3 µM, […]): -27.42%

CCCn1c(N2CCCC(C)C2)nc2c(C)nn(C)c2c1=O (stereo unspecified)
Percent Effect (30.3 µM, […]): 99.54%

CCCn1c(N2CCCC2)nc2c(C)nn(C)c2c1=O
Percent Effect (30.3 µM, […]): -10.23%

CC(C)CS(=O)(=O)N1C[C@H]2C[C@H](C(=O)N3CCOCC3)[C@@H](C1)O2
Percent Effect (30.3 µM, […]): -39.74%

COc1ncccc1CNc1snc(Cl)c1C#N
Percent Effect (30 µM, 30.03 µM): -23.85%

CC(C)c1cc(C(=O)NCCCN(C)C)nc(N2CCCC2)n1
Percent Effect (30.3 µM, […]): 85.35%

COCCCNC(=O)c1cc(C(C)C)nc(N2CCCC2)n1
Percent Effect (30.3 µM, […]): -9.807%

CCN(CC)CCNC(=O)c1cc(C(C)C)nc(N2CCCC2)n1
Percent Effect (30 µM, 30.03 µM): -3.491%

Cc1nc(C(=O)N2CC[C@@]3(C[C@@H](NS(C)(=O)=O)CCO3)C2)cs1
Percent Effect (30.3 µM, […]): -224.6%

Cc1ccn(-c2ccc(NCc3ccnc(N4CCCCC4)c3)nn2)n1
Percent Effect (30.3 µM, […]): 100.1%

Cc1ccn(-c2ccc(NCc3cccnc3N3CCCCC3)nn2)n1
Percent Effect (30.3 µM, […]): 1.055%

Cc1ccn(-c2ccc(NCc3ccccc3F)nn2)n1
Percent Effect (30.3 µM, […]): -5.586%

CC1c2ncc(CNC(=O)C3CC3)n2CCN1Cc1ccsc1.O=C(O)C(F)(F)F (stereo unspecified)
Percent Effect (30.3 µM, […]): -8.055%

N#Cc1cccc(S(=O)(=O)NC(=O)CCOCC(F)(F)F)c1
Percent Effect (30.3 µM, […]): 72.29%

O=C(CCOCC(F)(F)F)NS(=O)(=O)c1cccnc1
Percent Effect (30.3 µM, […]): -16.93%

N#Cc1cccc(S(=O)(=O)NC(=O)COCC(F)(F)F)c1
Percent Effect (30.3 µM, […]): -64.9%

CN(C)c1ncc(-c2cc(C(=O)NCCC#N)n(CC3CC3)c2)cn1.O=C(O)C(F)(F)F
Percent Effect (30.3 µM, […]): -1.079%

Cn1cc(C(=O)N2CCCC(Cc3cccc4ncccc34)C2)cn1 (stereo unspecified)
Percent Effect (30.3 µM, […]): -45.5%

CC(C)(CNC(=O)NCCc1ccn(-c2ccccc2)n1)C(N)=O
Percent Effect (10 µM): -34.81%

O=C(CCNc1ncccn1)NCCc1ccn(-c2ccccc2)n1
Percent Effect (30 µM, 30.03 µM): 19.3%

CC(C)CCC(=O)NCCc1ccn(-c2ccccc2)n1
Percent Effect (10 µM): 100.3%

CC(C)CC(=O)NCCCc1cc(N)n(-c2ccccc2)n1
Percent Effect (30 µM, 30.03 µM): -23.13%

CCC(CC)C(=O)NCCc1ccn(-c2ccccc2)n1
Percent Effect (10 µM): -35.97%

COCCNC(=O)NCCc1ccn(-c2ccccc2)n1
Percent Effect (30 µM, 30.03 µM): 42.02%

CCN(CC)C(=O)NCCc1ccn(-c2ccccc2)n1
Percent Effect (10 µM): 99.69%

CC(C)(C)C(=O)NCCc1ccn(-c2ccccc2)n1
Percent Effect (30 µM, 30.03 µM): 103.6%

CC(C)(C)C(=O)NCCC(=O)NCCc1ccn(-c2ccccc2)n1
Percent Effect (10 µM): -35.6%

CC(C)c1nc(C2CCCN2Cc2nnc(C3CCC3)o2)no1 (stereo unspecified)
Percent Effect (10 µM): -24.2%

CN(C)CC(=O)N1CCCC1c1cncc(Oc2ccc(F)cc2)n1 (stereo unspecified)
Percent Effect (30.3 µM, […]): -19.56%

COc1c(C2CCCN2C(=O)c2ccc(C#N)c(C)n2)c(C)nn1C (stereo unspecified)
Percent Effect (10 µM): -24.86%
Percent Effect (30.3 µM, […]): 0.3708%

Cc1ccccc1Cc1nc(CSc2nnc(N)n2C)no1
Percent Effect (30.3 µM, […]): 30.54%

Cc1ccccc1Cc1nc(CSc2nnc(N)n2C2CC2)no1
Percent Effect (30.3 µM, […]): 69.45%

CCc1nc(CSc2nnc(N)n2C2CC2)no1
Percent Effect (30.3 µM, […]): -10.47%

O=C1NCCN1C1CCN(CCOc2ccccc2F)CC1
Percent Effect (10 µM): -33.22%
